Experimental data: PubChem BioAssay AID463173 (ICCB-Longwood Screening Facility, Harvard Medical School, 2010)
Out of some 52,000 compounds screened, about 1,700 (3.3%) were called active. This is one part of a sample in which actives are shown more often than they occur. A number with no mark means an inactive call. Cut-off read from the data, not from the text of the source: active = survival mostly below about 52% (no sharp cut-off); inactive = mostly above about 56%.

System: Wild type
Assay: growth inhibition of S. aureus wild type versus tarO mutant, primary screen, teichoic acid synthesis inhibitors, RN4220, OD600 (AID 463173)
Conditions: S. aureus RN4220 wild type/DeltatarO growth, OD600, 18 h, active compounds read low, screened at 18.75 µg/mL (by protocol)

SMILES | survival
Cc1ccc2c(CC(=O)Nc3cccc(C(F)(F)F)c3)coc2c1 | 8% (active)
CCOC(=O)c1cccc(NC(=O)NCCc2c(C)nn(C)c2C)c1 | 63%
COc1cc(C(=O)N(CCc2ccccc2)C2CC3CCC(C2)N3C)cc(OC)c1OC (stereo not given) | 104%
CCOc1ccc(NC(=O)CN2C(=O)c3ccccc3Sc3ccc(C(=O)OC)cc32)cc1 | 81%
CC1=C(C(=O)Nc2ccccc2C)C(c2ccc[nH]2)n2ncnc2N1 (stereo not given) | 99%
CCOc1cc(CNC(=O)CSc2n[nH]c(-c3ccccc3)n2)cc(OCC)c1OCC | 131%
CCOc1ccc(N2C(=O)c3n[nH]c(-c4cccs4)c3C2c2cccc(F)c2)cc1 (stereo not given) | 60%
Cc1cc(C)cc(OCc2cc(=O)n3c(-c4ccccc4)csc3n2)c1 | 88%
CNS(=O)(=O)c1cn(CC(=O)Nc2ccc(F)cc2F)cc1S(=O)(=O)NC | -3% (active)
O=C(CCn1c(=O)c2ccccc2n(Cc2cccc(Cl)c2)c1=O)NCCc1ccccc1 | 74%
Cc1ccc2nc(Cl)c3cc(C(=O)NC4CCCCCC4)sc3c2c1 | 119%
CCc1nn(CC(=O)Nc2ccc(C)c(F)c2)c(=O)c2cc3cc(C)ccc3n12 | 109%
Cc1cn(C)c(CC(=O)N2CCN(c3cccc(Cl)c3)CC2)c1C(=O)O | 78%
O=C(Nc1ccc(NC(=O)c2cccs2)cc1)c1ccc(Cl)cc1 | 81%
Cc1ccc2cccc(NC(=O)c3cccc4c(Br)cccc34)c2n1 | 134%
CCc1cccc(C)c1NC(=O)c1cc(C)nc2c1c(C)nn2-c1cccc(Cl)c1C | 78%
CCCCNC(=O)C(CC)Sc1nc2ccccc2c(=O)n1CCc1ccc(OC)c(OC)c1 (stereo not given) | 127%
Cc1cccc(CNC(=O)c2ccc3oc(=O)n(Cc4ccccc4)c3c2)c1 | 60%
CCCCOc1ccc(CNC(=O)c2cc3n(n2)CCCN(Cc2ccc(C)cc2)C3=O)cc1 | 63%
CCCCNc1nc2c(-c3cccc(Br)c3)nnn2c2ccccc12 | 92%
COc1ccc(NC(=O)CSC2=Nc3ccccc3C3=NC(CCC(=O)NCc4ccco4)C(=O)N23)cc1 (stereo not given) | 60%
O=C(Cn1c(=O)n(-c2ccc(F)cc2)c(=O)c2sc3ccccc3c21)NC1CCCCC1 | 91%
CCCc1ccc(OC(C)C(=O)Nc2sc3c(c2C(=O)OC)CCCCC3)cc1 (stereo not given) | -2% (active)
COc1cc(NS(=O)(=O)c2ccc(NC(=O)COc3ccc(Cl)cc3Cl)cc2)nc(OC)n1 | 93%
COCCNC(=O)c1ccc(-c2nc(CN3CCc4ccccc43)c(C)o2)cc1 | 75%
O=C(Nc1nc2ccc(S(=O)(=O)N3CCCC3)cc2s1)c1cccc(F)c1 | 63%
CCCc1ccc(OCC(=O)Nc2sc(C(=O)OCC)c(C)c2C(=O)OCC)cc1 | 92%
Cc1cc(C)cc(OC(C)C(=O)Nc2c(C(=O)c3ccccc3)oc3ccccc23)c1 (stereo not given) | -1% (active)

SMILES | survival
O=C(C1CCN(c2ncnc3c2nc2n3CCCCC2)CC1)N1CCN(c2ccccc2F)CC1 | 82%
COC(=O)c1cccc(NC(=O)c2nsc3ccccc23)c1 | 0% (active)
CCn1c(CCNC(=O)C2CCCO2)nnc1SC (stereo not given) | 94%
CN(C)c1ccc(CNC(=O)C2CCN(c3nc4ccccc4[nH]3)CC2)cc1 | 45%
COc1ccc(O)c(-c2cn[nH]c2-c2cccs2)c1 | 105%
CC(=O)N1CCc2cc(S(=O)(=O)C(C)CC(=O)Nc3ccc(Br)c(C)c3)ccc21 (stereo not given) | -6% (active)
COc1ccc2[nH]c(=O)c(CN(CCCN3CCOCC3)C(=O)Nc3ccccc3)cc2c1 | 102%
COc1ccccc1NC(=O)c1ccc(COc2ccc(C)c(C)c2)o1 | 0% (active)
COc1ccc(N2CCN(c3ncnc4c3nc3n4CCCCC3)CC2)cc1 | 73%
Fc1cccc(-c2nnn3c2nc(NC2CCCCC2)c2ccccc23)c1 | 85%
Cc1ccc(-c2nnc(SCC(=O)N3CCCc4ccccc43)o2)cc1 | 65%
O=C(NCc1ccccc1)c1ccc(NC(=O)c2nsc3ccccc23)cc1 | 55%
Cc1cccc(-c2noc(CN(C(=O)c3ccc(C)c(C)c3)C(C)C)n2)c1 | 0% (active)
Cc1ccc(C)c(N2CCN(C(=O)c3cc(C)nc4c3c(C)nn4-c3cccc(F)c3)CC2)c1 | 0% (active)
Cc1cccc(C(=O)Nc2sc3c(c2C(=O)Nc2ccccc2)CCC3)c1 | 67%
COc1ccc(NC(=O)C2=C(C)Nc3nc(SCc4ccc(Cl)cc4)nn3C2c2cccc(OC)c2OC)cc1 (stereo not given) | 60%
Cc1ccc(C)c(N2CCN(S(=O)(=O)c3cc(C(=O)Nc4cc(Cl)cc(Cl)c4)ccc3F)CC2)c1 | 85%
CCOC(=O)c1cc(-c2ccccc2)n(-c2cccc(C(=O)Nc3cccc(F)c3)c2)c1C | 131%
CCC(C(=O)NC1CCCCC1)n1c(SCc2ccccc2F)nc2ccncc21 (stereo not given) | 73%
COc1ccc(CNCCC(c2ccc3c(c2)OCO3)c2ccccc2OC)cc1 (stereo not given) | 25%
CCc1ccc(NC(=O)Cn2c(=O)n(CCCCC(=O)NCc3ccccc3Cl)c(=O)c3ccccc32)cc1 | 90%
CCOc1c(Cl)cc(CNc2ccc3[nH]c(=O)[nH]c3c2)cc1OC | 88%
Fc1ccc(C(c2nnnn2C2CCCC2)N2CCc3ccccc32)cc1 (stereo not given) | 122%
CCOc1cc(S(=O)(=O)NC2CC2)c(OCC)cc1-n1cnnn1 | 102%
Clc1ccccc1C(c1nnnn1Cc1ccco1)N1CCN(Cc2ccco2)CC1 (stereo not given) | 111%
Cc1ccc(C)c(NC(=O)CCn2nc(C)c3c(C)n(-c4ccccc4)nc3c2=O)c1 | 10% (active)
Cc1cc(C(=O)N2CCN(c3ccccc3)CC2)c2c(C)nn(-c3cccc(F)c3)c2n1 | 63%
